Records with an inconclusive call do not appear. Calls of active or inactive are those of the source. Unless noted, calls follow the shape of the dose curve; as a rule, active = well fitted curve in the direction sought with a large enough effect in the repeat runs; inconclusive = weak or mixed curves; inactive = no such curve, though single readings can be large; an effect the other way counts as inactive or inconclusive.
Experiments:
[1] = qHTS assay to identify small molecule agonists of the peroxisome proliferator-activated receptor delta (PPARd) signaling pathway - cell viability counter screen (AID 743211); also: % is scaled to controls: 0 for no effect and ±100 for the full control effect; nearly all actives have a fitted effect of over 55% in size
Summary of the method: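 Counter screen for cytotoxicity run in parallel with the PPARd reporter screen. Beta-lactamase reporter HEK293H cells exposed to compounds 17 h; ATP-based CellTiter-Glo luminescence quantified viability.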

[2] = qHTS assay to identify small molecule antagonists of the peroxisome proliferator-activated receptor delta (PPARd) signaling pathway - cell viability counter screen (AID 743213); also: % is scaled to controls: 0 for no effect and ±100 for the full control effect; nearly all actives have a fitted effect of over 50% in size
Summary of the method: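 Same-well viability: cells pre-incubated 5 h, dosed with compound plus 300 nM L165041, kept 17 h at 37 C, FRET substrate 2 h RT, then CellTiter-Glo 30 min RT and luminescence.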

[3] = target: Bile acid receptor (Homo sapiens) (UniProt Q96RI1); assay: qHTS assay to identify small molecule antagonists of the farnesoid-X-receptor (FXR) signaling pathway (AID 743217; active = well fitted inhibition curve with a large enough effect in the signal ratio in the repeat runs, not every such curve was filed as active; the % refers to the signal ratio; also: % is scaled to controls: 0 for no effect and ±100 for the full control effect)
Bile acid receptor (Homo sapiens), sequence (Q96RI1 whole entry, looked up): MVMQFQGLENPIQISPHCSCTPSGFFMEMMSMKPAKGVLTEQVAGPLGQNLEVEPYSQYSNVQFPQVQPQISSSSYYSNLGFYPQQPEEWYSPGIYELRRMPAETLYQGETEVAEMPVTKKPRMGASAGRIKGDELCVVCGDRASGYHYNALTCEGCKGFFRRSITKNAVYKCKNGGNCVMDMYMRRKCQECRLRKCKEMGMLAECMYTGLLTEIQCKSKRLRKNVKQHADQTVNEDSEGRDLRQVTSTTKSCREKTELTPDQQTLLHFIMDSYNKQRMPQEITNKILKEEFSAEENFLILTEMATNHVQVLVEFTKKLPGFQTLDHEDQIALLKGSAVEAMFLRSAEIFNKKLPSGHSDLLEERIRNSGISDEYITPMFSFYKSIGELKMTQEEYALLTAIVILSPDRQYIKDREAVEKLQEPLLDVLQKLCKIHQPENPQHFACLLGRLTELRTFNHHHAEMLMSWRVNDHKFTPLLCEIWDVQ
Summary of the method: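 FXR-UAS-bla HEK 293T cells pre-incubated 5 h at 37 °C, then exposed to compounds with chenodeoxycholic acid (50 uM final) for 16 h at 37 °C. Beta-lactamase reporter read by LiveBLAzer B/G FRET substrate fluorescence after 2 h at room temperature.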

[4] = qHTS assay to identify small molecule agonists of the farnesoid-X-receptor (FXR) signaling pathway - cell viability counter screen (AID 743218); also: % is scaled to controls: 0 for no effect and ±100 for the full control effect; nearly all actives have a fitted effect of over 45% in size
Summary of the method: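 FXR-UAS-bla HEK 293T cells, plated 5 h at 37 C, were exposed to compounds for 16 h at 37 C. CellTiter-Glo was then added to the same wells as the bla readout; luminescence read after 30 min at room temperature.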

[5] = target: Bile acid receptor (Homo sapiens) (UniProt Q96RI1); assay: qHTS assay to identify small molecule agonists of the farnesoid-X-receptor (FXR) signaling pathway (AID 743220; active = well fitted activation curve with a large enough effect in the signal ratio in the repeat runs, not every such curve was filed as active; the % refers to the signal ratio; also: % is scaled to controls: 0 for no effect and ±100 for the full control effect)
Summary of the method: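 Beta-lactamase reporter under UAS control in GeneBLAzer FXR HEK 293T cells (5000/well) measured with LiveBLAzer FRET substrate after 2 h at room temperature. Compound exposure lasted 16 h at 37C.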

[6] = qHTS assay to identify small molecule antagonists of the farnesoid-X-receptor (FXR) signaling pathway - cell viability counter screen (AID 743221; active = well fitted cell-killing curve with a large enough effect in the repeat runs, not every such curve was filed as active; also: % is scaled to controls: 0 for no effect and ±100 for the full control effect; nearly all actives have a fitted effect of over 50% in size)
Summary of the method: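 Multiplexed counter screen: viability of FXR-bla HEK 293T cells under agonist stimulation by chenodeoxycholic acid (50 uM, final) and test compound for 16 h at 37 C, measured by CellTiter-Glo luminescence in the reporter wells.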

[7] = qHTS assay to identify small molecule agonists of the vitamin D receptor (VDR) signaling pathway - cell viability counter screen (AID 743224); also: series mostly up to about 63 µM; % is scaled to controls: 0 for no effect and ±100 for the full control effect; nearly all actives have a fitted effect of over 50% in size
Summary of the method: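 VDR-bla cells were preincubated 4 h at 37C/5% CO2, then exposed to compounds for 16 h. After the 2 h room-temperature bla FRET read, CellTiter-Glo was added to the same wells and luminescence read after 30 min.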

[8] = qHTS assay to identify small molecule antagonists of the vitamin D receptor (VDR) signaling pathway - cell viability counter screen (AID 743225); also: % is scaled to controls: 0 for no effect and ±100 for the full control effect; nearly all actives have a fitted effect of over 50% in size
Summary of the method: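 HEK293T VDR-bla; cpd + 1a,25-(OH)2D3 3 nM final, 16 h 37C/5% CO2; B/G FRET substrate 2 h RT; then CellTiter-Glo 30 min RT, luminescence.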

[9] = qHTS assay to identify small molecule agonists of the NFkB signaling pathway (AID 1159509; active = well fitted curve in the direction sought with a large enough effect in the signal ratio in the repeat runs, not every such curve was filed as active; the % refers to the signal ratio; also: series mostly up to about 61 µM; % is scaled to controls: 0 for no effect and ±100 for the full control effect)
Summary of the method: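 NFkB-bla ME-180 cells carry a beta-lactamase reporter under an NF-kB response element. They were plated overnight, then exposed to compounds for 5 h at 37 C. Read-out is LiveBLAzer FRET after 1.5 hr at room temperature (405 nm excitation; 460/530 nm emission).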

[10] = qHTS assay to identify small molecule agonists of the NFkB signaling pathway - cell viability counter screen (AID 1159515; calls by dose curve; also: series mostly up to about 61 µM; % is scaled to controls: 0 for no effect and ±100 for the full control effect; nearly all actives have a fitted effect of over 55% in size)
Summary of the method: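 NFkB-bla ME-180 cells, 2,000/well, were plated overnight at 37 C, 5% CO2, then exposed to compounds in DMSO for 5 hr. After the bla FRET read, CellTiter-Glo was added to the same wells; luminescence was read after 30 min at room temperature.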

[11] = qHTS assay to identify small molecule agonists of the endoplasmic reticulum stress response signaling pathway (AID 1159516; active = well fitted activation curve with a large enough effect in the signal ratio in the repeat runs, not every such curve was filed as active; the % refers to the signal ratio; also: % is scaled to controls: 0 for no effect and ±100 for the full control effect)
Summary of the method: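 CellSensor ESRE-bla HeLa cells, carrying a beta-lactamase reporter driven by the ER stress response element, were plated overnight and exposed to compounds for 5 hr at 37 C. Reporter activity was read as FRET substrate fluorescence after 2 hr at room temperature.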

[12] = qHTS assay to identify small molecule agonists of the endoplasmic reticulum stress response signaling pathway - cell viability counter screen (AID 1159517; calls by dose curve)
Summary of the method: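 ESRE-bla HeLa cells, 1,500 per well, seeded overnight then treated with compounds for 5 hr at 37 C. After the beta-lactamase read, viability in the same wells is measured by CellTiter-Glo luminescence after 30 min at room temperature.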

[13] = qHTS assay to identify small molecule antagonists of the retinoid-related orphan receptor gamma (ROR-gamma) signaling pathway - cell viability counter screen (AID 1159520)
Summary of the method: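 Tet-on ROR gamma CHO cells were given compounds for 2 hr, then doxycycline hyclate at 1 uM final, and incubated 16 hr at 37 C. Viability was measured as ATP content by CellTiter-Glo luminescence.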

[14] = target: Nuclear receptor ROR-gamma (Homo sapiens) (UniProt P51449); assay: qHTS assay to identify small molecule antagonists of the retinoid-related orphan receptor gamma (ROR-gamma) signaling pathway (AID 1159521)
Summary of the method: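 Cells were plated, rested 4 h at 37 C, exposed to compounds for 2 h, then given 1 uM final doxycycline hyclate to induce RORγ expression. After 16 h, ONE-Glo luminescence from the ROR response element reporter was measured.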

[15] = qHTS assay to identify small molecule agonists of the AP-1 signaling pathway - cell viability counter screen (AID 1159525; calls by dose curve; also: nearly all actives have a fitted effect of over 55% in size)
Summary of the method: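 AP-1-bla ME-180 cells in Opti-MEM with 0.5% dialyzed FBS, compound exposure 5 h at 37 C in 15-point titration. Viability read in the same wells as ATP content by CellTiter-Glo luminescence, normalised to tetra-n-octylammonium bromide and DMSO controls.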

[16] = qHTS assay to identify small molecule agonists of the AP-1 signaling pathway (AID 1159526; calls by dose curve; also: % is scaled to controls: 0 for no effect and ±100 for the full control effect)
[17] = target: Peroxisome proliferator-activated receptor delta (Homo sapiens) (UniProt Q03181); assay: qHTS assay to identify small molecule agonists of the peroxisome proliferator-activated receptor delta (PPARd) signaling pathway (AID 743212; calls by dose curve; also: % is scaled to controls: 0 for no effect and ±100 for the full control effect)
Peroxisome proliferator-activated receptor delta (Homo sapiens), sequence (Q03181 whole entry, looked up): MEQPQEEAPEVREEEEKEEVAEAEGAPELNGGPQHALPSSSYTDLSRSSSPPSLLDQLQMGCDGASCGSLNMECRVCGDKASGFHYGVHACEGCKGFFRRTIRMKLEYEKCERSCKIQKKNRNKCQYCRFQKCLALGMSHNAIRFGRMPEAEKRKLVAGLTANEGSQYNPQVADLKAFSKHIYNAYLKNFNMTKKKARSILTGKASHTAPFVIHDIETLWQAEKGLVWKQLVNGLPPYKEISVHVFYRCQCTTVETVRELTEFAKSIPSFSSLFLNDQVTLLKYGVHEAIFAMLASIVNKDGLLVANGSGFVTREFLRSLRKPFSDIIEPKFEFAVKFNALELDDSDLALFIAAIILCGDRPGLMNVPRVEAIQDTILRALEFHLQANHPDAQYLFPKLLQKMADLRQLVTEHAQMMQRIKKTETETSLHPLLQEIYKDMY
Summary of the method: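 GeneBLAzer UAS-bla HEK293H cells carrying a PPARδ construct were exposed to compounds at 37 °C. Beta-lactamase activity was read by FRET fluorescence after 2 h at room temperature with LiveBLAzer B/G substrate.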

[18] = target: Peroxisome proliferator-activated receptor delta (Homo sapiens) (UniProt Q03181); assay: qHTS assay to identify small molecule antagonists of the peroxisome proliferator-activated receptor delta (PPARd) signaling pathway (AID 743215; active = well fitted inhibition curve with a large enough effect in the signal ratio in the repeat runs, not every such curve was filed as active; the % refers to the signal ratio)
Summary of the method: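 PPARd UAS-bla HEK293H cells were pre-incubated 5 h at 37 C, then given test compounds in DMSO plus agonist L165041 (300 nM final). After 17 h at 37 C, beta-lactamase FRET substrate was added; fluorescence read after 2 h at room temperature.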

[19] = target: Vitamin D3 receptor (Homo sapiens) (UniProt P11473); assay: qHTS assay to identify small molecule agonists of the vitamin D receptor (VDR) signaling pathway (AID 743222; calls by dose curve; also: % is scaled to controls: 0 for no effect and ±100 for the full control effect)
Vitamin D3 receptor (Homo sapiens), sequence (P11473 whole entry, looked up): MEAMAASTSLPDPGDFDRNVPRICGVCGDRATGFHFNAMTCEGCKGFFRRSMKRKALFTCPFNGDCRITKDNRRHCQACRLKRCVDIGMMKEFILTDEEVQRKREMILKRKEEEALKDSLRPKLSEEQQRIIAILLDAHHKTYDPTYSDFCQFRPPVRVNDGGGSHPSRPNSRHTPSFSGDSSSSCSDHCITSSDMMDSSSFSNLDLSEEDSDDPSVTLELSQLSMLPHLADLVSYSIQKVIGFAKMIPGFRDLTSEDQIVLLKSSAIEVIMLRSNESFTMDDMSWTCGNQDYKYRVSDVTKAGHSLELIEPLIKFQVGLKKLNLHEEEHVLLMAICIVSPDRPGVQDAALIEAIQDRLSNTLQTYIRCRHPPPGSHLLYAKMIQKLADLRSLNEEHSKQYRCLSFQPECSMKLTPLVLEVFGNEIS
Summary of the method: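 VDR-bla cells were plated 4 h at 37C/5% CO2, then exposed to compounds in DMSO for 16 h. After LiveBLAzer B/G FRET substrate addition and 2 h at room temperature, beta-lactamase reporter fluorescence was read.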

[20] = target: Vitamin D3 receptor (Homo sapiens) (UniProt P11473); assay: qHTS assay to identify small molecule antagonists of the vitamin D receptor (VDR) signaling pathway (AID 743223; active = well fitted inhibition curve with a large enough effect in the signal ratio in the repeat runs, not every such curve was filed as active; the % refers to the signal ratio; also: % is scaled to controls: 0 for no effect and ±100 for the full control effect)
Summary of the method: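 Cells carrying a VDR-driven beta-lactamase reporter (VDR-bla) were co-treated with compound and 3 nM final 1alpha,25-dihydroxyvitamin D3 for 16 h at 37C; reporter activity was measured as FRET substrate fluorescence after 2 h at room temperature.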

N#Cc1cscn1
inactive: outcome [1] | outcome [2] | outcome [3] | outcome [4] | outcome [5] | outcome [6] | outcome [7] | outcome [8] | outcome [9] | outcome [10] | outcome [11] | outcome [12] | outcome [13] | outcome [14] | outcome [15] | outcome [16]

CCc1occc(=O)c1O
inactive: outcome [1] | outcome [17] | outcome [18] | outcome [3] | outcome [5] | outcome [6] | outcome [7] | outcome [8] | outcome [9] | outcome [10] | outcome [11] | outcome [12] | outcome [13] | outcome [14] | outcome [15] | outcome [16]

O=Cc1ccccc1Cl
inactive: outcome [1] | outcome [2] | outcome [3] | outcome [4] | outcome [5] | outcome [6] | outcome [19] | outcome [20] | outcome [8] | outcome [9] | outcome [10] | outcome [11] | outcome [12] | outcome [13] | outcome [14] | outcome [15] | outcome [16]

Fc1ccccc1
inactive: outcome [1] | outcome [17] | outcome [4] | outcome [6] | outcome [19] | outcome [7] | outcome [8] | outcome [9] | outcome [10] | outcome [11] | outcome [12] | outcome [13] | outcome [14] | outcome [15] | outcome [16]

CCCCCCCCCCCCCCCCCCOCCO
inactive: outcome [1] | outcome [17] | outcome [18] | outcome [3] | outcome [5] | outcome [19] | outcome [7] | outcome [8] | outcome [9] | outcome [10] | outcome [11] | outcome [12] | activity, negative = cytotoxicity [13] -10.1% [at 19 µM] | activity change, negative = inhibition [14] -12.9% [at 19 µM] | viability change, negative = cytotoxic [15] -27.1% [at 15.8 µM] | activation [16] 0.248% [at 15.8 µM]

C=C(C)c1cccc(C(C)(C)N=C=O)c1
inactive: outcome [1] | outcome [2] | outcome [6] | outcome [19] | outcome [20] | outcome [8] | outcome [9] | outcome [10] | outcome [11] | outcome [12] | outcome [13] | outcome [14] | outcome [15] | outcome [16]

CCCCOCCOC(=O)COc1ccc(Cl)cc1Cl
inactive: outcome [1] | outcome [2] | outcome [4] | outcome [6] | outcome [19] | outcome [7] | outcome [8] | outcome [9] | outcome [10] | outcome [11] | outcome [12] | outcome [13] | outcome [14] | outcome [15] | outcome [16]

CCO
inactive: outcome [1] | outcome [17] | outcome [3] | outcome [4] | outcome [5] | outcome [6] | outcome [19] | outcome [20] | outcome [7] | outcome [8] | outcome [9] | outcome [10] | outcome [11] | outcome [12] | outcome [13] | outcome [14] | outcome [15] | outcome [16]

CCC(=O)Oc1ccc2c(c1)CC[C@@H]1[C@@H]2CC[C@@]2(C)[C@H]1C[C@@H](OC(=O)CC)[C@@H]2OC(=O)CC
inactive: outcome [1] | outcome [2] | outcome [3] | outcome [4] | outcome [5] | outcome [19] | outcome [7] | outcome [8] | outcome [9] | outcome [10] | outcome [11] | outcome [12] | outcome [13] | outcome [14] | outcome [15] | outcome [16]

CCOc1ccccc1OCC1CNCCO1 (centres undefined)
inactive: outcome [1] | outcome [17] | outcome [6] | outcome [19] | outcome [20] | outcome [7] | outcome [8] | outcome [9] | outcome [10] | outcome [11] | outcome [12] | outcome [13] | outcome [14] | outcome [15] | outcome [16]

O=C=NCC1CCCC(CN=C=O)C1 (centres undefined)
inactive: outcome [1] | outcome [2] | outcome [4] | outcome [19] | outcome [20] | outcome [8] | outcome [9] | outcome [10] | outcome [11] | outcome [12] | outcome [13] | outcome [14] | outcome [15] | outcome [16]

COc1cc(OC)nc(O[C@H](C(=O)O)C(OC)(c2ccccc2)c2ccccc2)n1
inactive: outcome [1] | outcome [2] | outcome [4] | outcome [6] | outcome [19] | outcome [20] | outcome [8] | outcome [9] | outcome [10] | outcome [11] | outcome [12] | outcome [13] | outcome [14] | outcome [15] | outcome [16]

CC(=O)CC(=O)OC(C)(C)C
inactive: outcome [1] | outcome [17] | outcome [18] | outcome [4] | outcome [6] | outcome [19] | outcome [7] | outcome [8] | outcome [9] | outcome [10] | outcome [11] | outcome [12] | outcome [13] | outcome [14] | outcome [15] | outcome [16]

COP(=O)(O)OP(=O)(O)OC
inactive: outcome [1] | outcome [2] | outcome [4] | outcome [19] | outcome [20] | outcome [7] | outcome [9] | outcome [10] | outcome [11] | outcome [12] | outcome [13] | outcome [14] | outcome [15] | outcome [16]

C=C(C)[C@@H]1CC=C(C)C(=O)C1
inactive: outcome [1] | outcome [2] | outcome [4] | outcome [6] | outcome [20] | outcome [7] | outcome [8] | outcome [9] | outcome [10] | outcome [11] | outcome [12] | outcome [13] | outcome [14] | outcome [15] | outcome [16]

OC1OCCOC1O (centres undefined)
inactive: outcome [1] | outcome [2] | outcome [5] | outcome [6] | outcome [19] | outcome [20] | outcome [8] | outcome [9] | outcome [10] | outcome [11] | outcome [12] | outcome [13] | outcome [14] | outcome [15] | outcome [16]

Cc1ccc(C(=O)O)cc1[N+](=O)[O-]
inactive: outcome [1] | outcome [4] | outcome [6] | outcome [7] | outcome [9] | outcome [10] | outcome [11] | outcome [12] | outcome [13] | outcome [14] | outcome [15] | outcome [16]
